Experimental data published in ChEMBL document CHEMBL1157539, “Thousands of chemical starting points for antimalarial lead identification” (Nature, 2010).

Experiments:
Format in all cases: functional
Plasmodium falciparum [1] = assay: GSK_TCMDC: Inhibition of Plasmodium falciparum 3D7 in whole red blood cells, using parasite LDH activity as an index of growth. Test compounds present at 2uM
Plasmodium falciparum [2] = assay: GSK_TCMDC: Inhibition of Plasmodium falciparum Dd2 in whole red blood cells, using parasite LDH activity as an index of growth. Test compounds present at 2uM
HepG2 = assay: GSK_TCMDC: Percent inhibition of human HepG2 cell line. Test compounds present at 10uM.

## Cc1ccc(Nc2nccc(NCC(O)c3cccc(C(F)(F)F)c3)n2)cc1 (stereo not given)
Plasmodium falciparum [1]
  Inhibition: 99%
Plasmodium falciparum [2]
  Inhibition: 74%
HepG2
  Inhibition: 19%

## Cl.O=C(NCc1ccc(C(=O)N2CCC(N3CCCCC3)CC2)cc1)c1cc(-c2cccc(C(F)(F)F)c2)ccc1O
Plasmodium falciparum [1]
  Inhibition: 100%
Plasmodium falciparum [2]
  Inhibition: 58%
HepG2
  Inhibition: 0%

## Cc1cccc2nc(-c3cccc(-c4ccc(NC(=O)C(=O)c5cccn5C)cc4)c3)[nH]c12
Plasmodium falciparum [1]
  Inhibition: 100%
Plasmodium falciparum [2]
  Inhibition: 46%
HepG2
  Inhibition: 45%

## Cc1c(-c2ccccc2)ccc2[nH]cc(CC#N)c12
Plasmodium falciparum [1]
  Inhibition: 95%
Plasmodium falciparum [2]
  Inhibition: 85%
HepG2
  Inhibition: 2%

## O=C(NC(c1ccc(Cl)cc1)c1ccc2cccnc2c1O)c1ccccc1 (stereo not given)
Plasmodium falciparum [1]
  Inhibition: 87%
Plasmodium falciparum [2]
  Inhibition: 80%
HepG2
  Inhibition: 44%

## Cc1cc(SC(C)(C)C)cc2c(Cl)c(C(N)=O)cnc12
Plasmodium falciparum [1]
  Inhibition: 98%
Plasmodium falciparum [2]
  Inhibition: 98%
HepG2
  Inhibition: 83%

## Cc1cccc2nc(-c3cccc(-c4cccc(CN5CCC(CO)CC5)c4)c3)[nH]c12.O=C(O)C(F)(F)F
Plasmodium falciparum [1]
  Inhibition: 100%
Plasmodium falciparum [2]
  Inhibition: 90%
HepG2
  Inhibition: 4%

## O=C(Nc1cccc(Cl)c1Cl)Nc1ccnc2ccccc12
Plasmodium falciparum [1]
  Inhibition: 100%
Plasmodium falciparum [2]
  Inhibition: 47%
HepG2
  Inhibition: 31%

## CC(=NNC(N)=O)C1=C(O)C(c2ccccc2)N(C2CCCCC2)C1=O (stereo not given)
Plasmodium falciparum [1]
  Inhibition: 93%
Plasmodium falciparum [2]
  Inhibition: 96%
HepG2
  Inhibition: 59%

## C[C@@]12C[C@@H](Nc3nc(NCCc4ccc(O)cc4)nc(N4CCNCC4)n3)C[C@@H](C1)c1cccc(Cl)c1O2.O=C(O)C(F)(F)F
Plasmodium falciparum [1]
  Inhibition: 100%
Plasmodium falciparum [2]
  Inhibition: 47%
HepG2
  Inhibition: 92%

## CSCCCN1CCC(O)(c2ccc3oc(C(=O)Nc4ccc5sc(C)nc5c4)cc3c2)CC1
Plasmodium falciparum [1]
  Inhibition: 100%
Plasmodium falciparum [2]
  Inhibition: 69%
HepG2
  Inhibition: 10%

## O=S(=O)(NC1=NCCC1)c1cccc(Nc2nc(C(F)(F)F)nc3ccccc23)c1
Plasmodium falciparum [1]
  Inhibition: 83%
Plasmodium falciparum [2]
  Inhibition: 8%
HepG2
  Inhibition: 6%

## N#Cc1cccc(NC(=O)c2cccc(S(=O)(=O)NC3CCN(CC4CCCCC4)C3)c2)c1.O=C(O)C(F)(F)F (stereo not given)
Plasmodium falciparum [1]
  Inhibition: 100%
Plasmodium falciparum [2]
  Inhibition: 27%
HepG2
  Inhibition: 29%

## Clc1cc(Nc2ncnc3sc(C#C[C@H]4CCCN4)cc23)ccc1OCc1cccnc1Cl.O=C(O)C(F)(F)F
Plasmodium falciparum [1]
  Inhibition: 100%
Plasmodium falciparum [2]
  Inhibition: 93%
HepG2
  Inhibition: 9%

## CN1CCC(NCc2cccc(-c3ccc(S(=O)(=O)NCCc4ccccn4)cc3)c2)CC1.O=C(O)C(F)(F)F
Plasmodium falciparum [1]
  Inhibition: 95%
Plasmodium falciparum [2]
  Inhibition: 1%
HepG2
  Inhibition: 10%

## Cl.O=C(O)CCCN1CCCC(=C(c2ccccc2)c2ccccc2)C1
Plasmodium falciparum [1]
  Inhibition: 82%
Plasmodium falciparum [2]
  Inhibition: 2%
HepG2
  Inhibition: 0%

## CCCCCCCCCCNCC(O)c1ccc(O)c(C(=O)OC)c1 (stereo not given)
Plasmodium falciparum [1]
  Inhibition: 97%
Plasmodium falciparum [2]
  Inhibition: 97%
HepG2
  Inhibition: 3%

## C=C[C@]1(C)C[C@@H](OC(=O)CNC[C@@H](O)CN2C[C@H](c3ccnc4ccc(OC)nc34)OC2=O)[C@@]2(C)[C@@H]3C(=O)CC[C@@]3(CC[C@@H]2C)[C@@H](C)[C@@H]1O
Plasmodium falciparum [1]
  Inhibition: 89%
Plasmodium falciparum [2]
  Inhibition: 82%
HepG2
  Inhibition: 0%

## COc1ccc(Br)cc1C1Nc2ccc3ccccc3c2C2=C1C(=O)CC(c1ccccc1)C2 (stereo not given)
Plasmodium falciparum [1]
  Inhibition: 100%
Plasmodium falciparum [2]
  Inhibition: 96%
HepG2
  Inhibition: 25%

## O=C(O)C[C@H](NC(=O)[C@@H]1CCCN1C(=O)c1cccc(-c2ccc(Cl)c(Cl)c2)c1)C(=O)O
Plasmodium falciparum [1]
  Inhibition: 84%
Plasmodium falciparum [2]
  Inhibition: 0%
HepG2
  Inhibition: 0%

## OC(c1ccccc1)C1CN(Cc2ccccc2)CCC1(O)c1ccccc1 (stereo not given)
Plasmodium falciparum [1]
  Inhibition: 91%
Plasmodium falciparum [2]
  Inhibition: 82%
HepG2
  Inhibition: 4%

## O=C1Nc2cccc3c2C1(CCCCN1CCC(c2c[nH]c4cc(C(F)(F)F)ccc24)CC1)CCC3 (stereo not given)
Plasmodium falciparum [1]
  Inhibition: 99%
Plasmodium falciparum [2]
  Inhibition: 79%
HepG2
  Inhibition: 99%

## COc1cc(NC(=O)Nc2ccc([N+](=O)[O-])cc2OC)c(OC)cc1Cl
Plasmodium falciparum [1]
  Inhibition: 87%
Plasmodium falciparum [2]
  Inhibition: 6%
HepG2
  Inhibition: 38%

## CCCCn1c(Sc2ccc(C#N)c([N+](=O)[O-])c2)nnc1-c1cc(OC)cc(OC)c1
Plasmodium falciparum [1]
  Inhibition: 94%
Plasmodium falciparum [2]
  Inhibition: 70%
HepG2
  Inhibition: 7%

## CCOc1ccc(C(=O)Nc2cc3c(c(C(F)(F)F)c2)CCNC3)cc1Cl.Cl
Plasmodium falciparum [1]
  Inhibition: 91%
Plasmodium falciparum [2]
  Inhibition: 1%
HepG2
  Inhibition: 4%

## CCNc1cc(C(=O)N[C@@H](Cc2ccccc2)[C@H](O)CNC2CCC(C)(C)CC2)cc(N2CCCCS2(=O)=O)c1.Cl
Plasmodium falciparum [1]
  Inhibition: 98%
Plasmodium falciparum [2]
  Inhibition: 71%
HepG2
  Inhibition: 1%

## COc1ccc2nccc(N3CCC(SCCNCc4cc5c(cn4)OCCO5)C3)c2n1.Cl (stereo not given)
Plasmodium falciparum [1]
  Inhibition: 100%
Plasmodium falciparum [2]
  Inhibition: 100%
HepG2
  Inhibition: 30%

## O=c1[nH]nc(-c2ccc(N3CCCC3)c([N+](=O)[O-])c2)c2ccccc12
Plasmodium falciparum [1]
  Inhibition: 100%
Plasmodium falciparum [2]
  Inhibition: 39%
HepG2
  Inhibition: 2%

## O=S(=O)(Nc1cccc(CCN2CCC(N3CCCCC3)CC2)c1)c1ccc2c(c1)OCCO2
Plasmodium falciparum [1]
  Inhibition: 91%
Plasmodium falciparum [2]
  Inhibition: 5%
HepG2
  Inhibition: 8%

## O=C(Cc1cccs1)NC(CCCN1CCC(Oc2cccc(Cl)c2)CC1)c1ccc(Cl)c(Cl)c1 (stereo not given)
Plasmodium falciparum [1]
  Inhibition: 86%
Plasmodium falciparum [2]
  Inhibition: 70%
HepG2
  Inhibition: 39%
